Out of some 65,000 compounds screened, about 2,100 (3.2%) showed an effect of 50% or more. The median lay at about -52%. This excerpt belongs to a sample that is enriched for strong results.

The experiment relates to Plasmodium falciparum. Put plainly: Screen against P. falciparum Asexual Blood Stage (ABS), at 5uM. It is filed as functional, Dd2. The settings on record: tested at 5 uM.
As for `Cc1ccccc1CN1CCCC1c1cncc(Nc2nncs2)n1` (stereo unspecified), the INHIBITION is -20.5%.
For the molecule `CN(C)S(=O)(=O)N1CC[C@]2(O)CCN(Cc3cc(F)cc(F)c3)C[C@@H]2C1`, the INHIBITION is recorded as -81.9%.
The value for `N#CCCNC(=O)CN1CC(n2cccn2)C1` was -21.3%.
The figure for `COc1cccc(C(=O)N2CCc3nc(C4CCCN4)ncc3C2)c1` (stereo unspecified) is 4.58%.
As to `Clc1ccc(CN2CCc3c(ncn3C3CC3)C2)c2ncccc12`, the INHIBITION is recorded as 30.3%.
The figure for `CC1(C)CN(Cc2c[nH]c(CC3CCCC3)n2)CC[C@]1(C)O` is -29.5%; for `COCCN1CCCCC12CC(=O)N(c1ccccc1OC)C2` (stereo unspecified) it is -78.3%.
The value for `N#CC1CCCN(c2ncnc3c2CCN(Cc2ccccc2)CC3)C1` (stereo unspecified) was -71.7%; that for `CN(Cc1ccccn1)C1CCCN(Cc2noc(C3CC3)n2)C1` (stereo unspecified) was -128%; that for `CCC(CNC1CCN(C(C)=O)CC1)Oc1ccccc1Cl` (stereo unspecified) was 48.8%.
As to `CCS(=O)(=O)N1CCc2c(cccc2NC(=O)NCCO)C1`, the INHIBITION is -14.1%.
The figure for `COCCS(=O)(=O)Nc1ccc(-n2cncn2)c(F)c1` is 68.3%; for `COc1cc(F)ccc1-c1ncccc1NC(=O)C(C)C` it is -81.8%; for `O=C(C(CNCc1cccc(O)c1)c1ccccc1)N1CCOCC1` (stereo unspecified) it is -52.6%.
The value for `COc1c(CNC2CCc3c(Cl)cccc32)c(C)nn1C` (stereo unspecified) was 62.6%.
With `CC(C)(C)c1ccc(-n2ncc3c2CCCC3N)cc1` (stereo unspecified), the INHIBITION is reported as 31.8%.
The value for `CNc1cc(-c2ccc(COCCN)cc2)c2cc[nH]c2n1` was 2.35%; that for `COc1nccc(N2CC[C@@H](N3CCC(O)CC3)[C@H](O)C2)c1C#N` was -75.9%.
The figure for `Cc1c[nH]nc1C1CCCN1Cc1ccncc1` (stereo unspecified) is -8.01%; for `CN(C)C(=O)C1CCC2(CCN(Cc3ccc4ccccc4n3)CC2)O1` (stereo unspecified) it is -19%; for `O=C(NCCn1ccnc1)c1ccn(-c2cccc(F)c2)n1` it is -1.32%.
On to `O=C(NC1CCC1)[C@@H]1C[C@@H]2CCN(Cc3cccs3)C[C@@H]2O1`, for which the INHIBITION is -168%.
The value for `O=C(c1cc(-n2cccn2)ccc1Cl)N1CCC(N2CCCC2=O)CC1` was -100%; that for `CCS(=O)(=O)N1CCc2nc(N3CCCC3)nc(N(C)C)c2CC1` was -19.4%.
The figure for `Cc1c(NC(=O)c2ncn[nH]2)cccc1C(=O)NC(C)(C)C` is -21%; for `CC(C)c1nc(CN2CCCC2CN2CCCC2)cs1` (stereo unspecified) it is 68%; for `Cc1nc(O)cc(C2CCN(Cc3cccc(F)c3F)C2)n1` (stereo unspecified) it is -81.4%.
On to `CC(Cn1cncc1-c1cnn(Cc2ccccc2)c1)N1CCCCC1` (stereo unspecified), for which the INHIBITION worked out at 65.7%.
As to `c1ccc2c(c1)CCN(c1nc(-c3ccncc3)nc3c1CCNC3)C2`, the INHIBITION was determined as 61.6%.
The figure for `O=C(NCCc1cccs1)[C@H]1CO[C@H]2CCN(C3CCC3)C[C@H]2C1` is -9.07%.
The value for `CCN1CCC(CNS(=O)(=O)N2CCc3ccccc3C2)C1` (stereo unspecified) was 53.9%; that for `COc1cccc(-c2noc(C3CCN(Cc4ccc(C)cc4)C3)n2)c1` (stereo unspecified) was -97.2%.
Regarding `Cn1c(CCC(=O)N2CCCC3(CC2)CNC(=O)O3)nc2cccnc21` (stereo unspecified), the INHIBITION is -38.1%.
The value for `CC(C)CN1CCC(NC(=O)c2ccc(F)cc2F)CC1` was -150%; that for `CCc1ccc(CN2CCCCC2c2n[nH]cc2-c2cc(C)no2)cc1` (stereo unspecified) was 33.5%.
`O=C(c1cccnc1)N1CCC2(CCN(C(=O)N3CCCC3)CC2)C1`: the INHIBITION came to -71.7%.
The figure for `CCC[C@@H]1CN(S(=O)(=O)c2ccc(C)c(F)c2)C[C@H]1N(C)C` is 39.9%.
The figure for `Cc1cccc2c1ccn2CCC(=O)Nc1c2c(nn1C)CSC2` is -53.4%; for `CC(NCCN1CCC(N(C)C)CC1)c1ccc(F)cc1N(C)C` (stereo unspecified) it is 58.1%; for `O=C(O)c1nnn(-c2ccccc2)c1-c1ccncc1` it is -32.3%.
The figure for `O=C(NC1CC1)[C@H]1C[C@H]2OCC[C@H]2N(CC2CC2)C1` is -28.3%; for `CCCOc1ccc(CNc2cncc(-n3cccn3)n2)cc1` it is -99.4%.
On to `CCC1c2ccsc2CCN1Cc1cc2c(cc1OC)OCCO2` (stereo unspecified), for which the INHIBITION is recorded as 67.3%.
The value for `CN1CC2(CNCCN(C(=O)Nc3ccccc3)C2)CC1=O` (stereo unspecified) was 33.2%; that for `c1ccc(-c2cnc(CN3CCn4c(nnc4C4CC4)C3)o2)cc1` was -8.02%; that for `Cn1ccnc1CN1CCCCC1c1nc(-c2ccccc2)no1` (stereo unspecified) was -149%.
The value for `Cc1cc(NC(=O)CN(c2ccccc2)C(C)C)on1` was -5.31%.
For the molecule `CCc1cccc(N2CCC(NC(=O)c3ccncc3)CC2)c1`, the INHIBITION is -62.9%.
The figure for `Cc1ccc(S(=O)(=O)N2CCC(N3CCCCC3)CC2)cc1C` is 65.9%.
The value for `CC(c1nc(-c2ccccc2)no1)N1CCc2c(ncn2C2CC2)C1` (stereo unspecified) was -19.5%.
With `Cc1ccccc1-c1noc(CN2CCC(N3CCNC3=O)CC2)n1`, the INHIBITION was -80.6%.
For `CC(C)n1c(C2CCCN(CC(N)=O)C2)nc2ccccc21` (stereo unspecified), the INHIBITION is on record as -23.5%.
For `CNC(=O)c1nc(CN2CCOC(CCCC(C)C)C2)no1` (stereo unspecified), the INHIBITION is recorded as -32%.
The figure for `CSc1ccc(-c2nc(CN3CCNCC3C)c(C)o2)cc1` (stereo unspecified) is 35.1%.
Consider `CCN(CC)c1ccc(NS(=O)(=O)c2cncc(F)c2)cn1`, for which the INHIBITION is given as -19.4%.
As for `COc1cc(CN2CCCC(Nc3cccc(F)c3)C2)cc(OC)c1O` (stereo unspecified), the INHIBITION is on record as 36.9%.
For `Fc1ccc(CN2CCOCC3(CCN(Cc4nccs4)C3)C2)cc1` (stereo unspecified), the INHIBITION is 0.38%.
The figure for `CN1CCC(CCc2ccnc(NC(=O)c3ccccn3)c2)CC1` is -102%; for `CCc1nc(C2CCCN2Cc2cc(C)nc3ccccc23)no1` (stereo unspecified) it is -64.8%.
The figure for `COc1ccccc1-n1nc(CC(C)C)nc1CSc1nnc(N)s1` is -36.5%.
The figure for `CC(Cn1ccnc1)NC(=O)NCCc1cccnc1` (stereo unspecified) is 30.9%; for `CCS(=O)(=O)Nc1ccc2oc(C)c(C(=O)OC)c2c1` it is -54.7%.
Consider `CCn1cc(CNCCNc2ncc(Cl)cc2Cl)cn1`, for which the INHIBITION is 66.6%.
The value for `CN(Cc1ccco1)C1CCC12CCN(C(=O)c1ccco1)CC2` (stereo unspecified) was -9.15%; that for `CC(C)C(=O)N1CCC2(CC1)COCCN2Cc1ccc(F)cc1` was -29.9%; that for `CS(=O)(=O)N1CCC2(CC1)CN(CC1CCOC1)c1ccccc12` (stereo unspecified) was -50.1%.
The value for `Cc1cccc(C(=O)Nc2cccc3c2CCCC3)n1` was -253%.
The value for `CCOc1ccc(C(=O)N2CCCC2c2c(C)nn(C)c2Cl)cn1` (stereo unspecified) was -37.6%; that for `CCCN(CCC)c1ncc(S(=O)(=O)c2ccccc2)c(N)n1` was -9.26%.
As for `CCc1c(C)sc2ncnc(N3CC[C@@H](N4CCOCC4)[C@H](O)C3)c12`, the INHIBITION is -2.01%.
For the molecule `CCNC(=O)c1cn2cc(-c3ccccc3Cl)n(CC3CC3)c(=O)c2n1`, the INHIBITION was 43.7%.
The value for `CCc1nc(CNc2cc(C)nc(-c3cccnc3)n2)cs1` was -19.9%; that for `CC(C)c1ccc(CNC(C)c2ccc(S(C)(=O)=O)cc2)cc1` (stereo unspecified) was 53.6%.
The value for `Cc1ccc(CN2CCn3c(CNS(C)(=O)=O)nnc3C2)s1` was -30.1%.
For the molecule `CC(C)CC(C)NCc1cccnc1N1CCN(c2ccccn2)CC1` (stereo unspecified), the INHIBITION amounted to 56.6%.
The value for `CCN(CC)c1nc2ccsc2c(=O)n1CCC(=O)NC1CCCC1` was -39.2%.
The figure for `Cc1cc(C2CCCN2C(=O)CN2C(=O)OC(C)(C)C2=O)on1` (stereo unspecified) is -28.9%; for `NC(=O)c1ccn(COc2ccccc2Cl)n1` it is -63.1%; for `CCS(=O)(=O)CC(=O)NCC1(c2c(F)cccc2F)CCCC1` it is -90.7%.
`CCn1cc(-c2cc(-c3cc(CN(C)C)cs3)nc(N)c2C#N)c(C)n1`: the INHIBITION is reported as 60.3%.
On to `Cc1ccc(C(=O)N2Cc3ccccc3OC3(CCOCC3)C2)cn1`, for which the INHIBITION is recorded as -43.5%.
The figure for `Cn1nccc1-c1ncc2c(c1C(=O)O)CCN(Cc1ccccc1)C2` is -41.8%.
As to `Cn1cccc1C(=O)NCc1ccnc(C2CCCOC2)n1` (stereo unspecified), the INHIBITION was -162%.
The value for `O=C1CO[C@@H]2CN(S(=O)(=O)c3ccc(F)cc3)C[C@H]2N1` was -28.2%; that for `Fc1ccc(CN2CCCCC2Cn2cncn2)c2ncccc12` (stereo unspecified) was 65.8%.
The figure for `CC(=O)c1c(C)nn(CC(=O)Nc2ccc(F)cc2)c1C` is -44.1%; for `Cn1ccc(C(=O)NC2CCC23CCN(Cc2ccc(F)cc2)CC3)c1` (stereo unspecified) it is 39.9%.
The value for `CCCn1ncc(CN2C[C@@H]3CCCN3C[C@H]2CCSC)c1C` was -62.1%; that for `O=C(CCn1ccc2cc(Br)ccc21)NC[C@@H]1CCCN2CCCC[C@H]12` was 67.1%.
As for `CCS(=O)(=O)N1CCC(NC(=O)c2cc3ccccc3cc2O)CC1`, the INHIBITION amounted to 6.29%.
Consider `c1cnn(CCNCCCOc2ccc3c(c2)OCO3)c1`, for which the INHIBITION came to 23.5%.
The value for `c1ccc(CN2CCC3(CC2)CCN(c2ccccn2)C3)nc1` was 3.14%; that for `Cc1ccc(C(C)N(C)Cc2nc3c(cnn3C)c(=O)[nH]2)cc1` (stereo unspecified) was -137%.
The figure for `Clc1ccc(C(CNCc2ccncc2)n2cccn2)cc1` (stereo unspecified) is -50.1%.
With `COCc1nn(CC2CC2)c2c1CN(Cc1ccco1)CC2`, the INHIBITION is listed as -53.2%.
The value for `CN(C)C(=O)CN1C[C@H]2CC[C@@H](C1)N(C(=O)CCn1cncn1)C2` was -87.6%; that for `Cc1ccc(CN2CC[C@H]3CO[C@H](CN(C)Cc4ccco4)[C@H]3C2)s1` was 58.7%.
The value for `COc1cccc(CN2CC(=O)N(c3ccccc3C)CC2C)c1OC` (stereo unspecified) was 53.8%; that for `Cc1cc(F)ccc1S(=O)(=O)N1CCN(C)c2ccncc21` was 22.6%; that for `CCN1C(=O)CC(c2ccccc2)C12CCN(CC1CCOCC1)CC2` (stereo unspecified) was 50.3%.
The value for `CC(=O)Nc1ccc(-c2cn(CCn3c(C)cc(C)nc3=O)nn2)cc1` was -49.9%.
Consider `Cc1cnc2n(c1=O)C(CC(=O)NCc1ccc(Cl)cc1)CS2` (stereo unspecified), for which the INHIBITION is on record as -30.4%.
The figure for `Cc1cccc(C2(CNC(=O)C(C)S(C)(=O)=O)CCCC2)c1` (stereo unspecified) is -66%; for `CC(O)CN1CCC(CNCc2ccccc2OC(F)(F)F)CC1` (stereo unspecified) it is 67.7%.
The figure for `C=Cn1ncc(CN2C[C@@H]3C[C@@H](O)CN3C[C@@H]2Cc2ccccc2)c1C` is -7.65%; for `CSC(C)C(=O)N(C)CCCc1cc(-c2ccccc2)no1` (stereo unspecified) it is -25.3%.

The values are drawn from ChEMBL document CHEMBL4513216, “Probing the Open Global Health Chemical Diversity Library for Multistage-Active Starting Points for Next-Generation Antimalarials” (ACS Infect Dis, 2020).
